Measurements from PubChem BioAssay (NCATS).
Several values for one entry are separate records, joined by “and”; a condition that tells them apart may be missing. Equal entries are not always repeated. Records with an inconclusive call do not appear. Activity calls are given as the source filed them. Unless noted, calls come from the whole dose curve; as a rule, active = well fitted curve in the direction sought with a large enough effect; inconclusive = small, poorly fitted or top-dose-only effect, or another doubt; inactive = no such curve, though single readings can be large; an effect the other way counts as inactive or inconclusive.

How the values were obtained:
[1] = biological target: Luciferin 4-monooxygenase (Photinus pyralis) (UniProt P08659); experiment: Biochemical firefly luciferase enzyme assay for NPC (AID 624030); note: nearly all actives have a fitted effect of over 70% in size; note: potency is the fitted concentration of half-maximal effect
Chain of Luciferin 4-monooxygenase (Photinus pyralis) (P08659 whole entry, looked up): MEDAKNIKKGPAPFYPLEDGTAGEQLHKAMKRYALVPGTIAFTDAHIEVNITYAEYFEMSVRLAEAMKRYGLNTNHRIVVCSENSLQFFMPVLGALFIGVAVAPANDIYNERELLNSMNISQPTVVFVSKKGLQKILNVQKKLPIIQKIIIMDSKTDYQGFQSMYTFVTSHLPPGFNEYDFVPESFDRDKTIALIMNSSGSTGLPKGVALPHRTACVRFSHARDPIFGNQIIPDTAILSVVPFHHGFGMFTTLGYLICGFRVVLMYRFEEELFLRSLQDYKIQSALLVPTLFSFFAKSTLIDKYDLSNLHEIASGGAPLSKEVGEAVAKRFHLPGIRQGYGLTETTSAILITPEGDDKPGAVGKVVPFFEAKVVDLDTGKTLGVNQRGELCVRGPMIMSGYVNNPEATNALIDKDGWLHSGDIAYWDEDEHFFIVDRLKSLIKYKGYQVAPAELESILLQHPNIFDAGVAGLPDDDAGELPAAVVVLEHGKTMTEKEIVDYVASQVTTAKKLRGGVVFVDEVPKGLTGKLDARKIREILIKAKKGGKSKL
Method in brief: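 Counter-screen for direct inhibition of the luciferase enzyme by approved-drug library compounds, run at 10 nM enzyme in 50 mM Tris acetate (final). Luminescence was read within 5 min of enzyme-buffer addition and normalized to PTC124 versus DMSO (0%).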

[2] = P-glycoprotein substrates identified in KB-8-5-11 adenocarcinoma cell line, qHTS therapeutic library screen (AID 1346987); note: nearly all actives have a fitted effect of over 65% in size; note: potency is the fitted concentration of half-maximal effect
Method in brief: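 KB-8-5-11: colchicine-selected sub-line of KB-3-1 over-expressing P-gp; assay medium lacked colchicine. 72 h drug exposure at 37 degree C, CellTiter-Glo.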

[3] = tested on: KB-3-1; experiment: Cytotoxic Profiling of Annotated Libraries Using Quantitative High-Throughput Screening (AID 1296008); settings: Five cell lines viability, CellTiter-Glo ATP luminescence, 48-72 h; max response: active compounds read low; note: nearly all actives have a fitted effect of over 60% in size; note: potency is the fitted concentration of half-maximal effect; for max response: % is set by controls: 0 for no effect and ±100 for the full control effect
Method in brief: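 Compounds were pin-transferred onto cells and incubated 48 or 72 hr at 37 degree Celsius, 95% humidity. CellTiter-Glo was added, plates sat 10 min at room temperature, then ATP-coupled luminescence was imaged as the viability read-out.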

[4] = tested on: astro; experiment: Drug repurposing screens with cells derived from glioblastoma tumor samples (AID 1345199); settings: viability, ATP luminescence, 48 h; series mostly up to 45.9 µM; note: nearly all actives have a fitted effect of over 40% in size; note: potency is the fitted concentration of half-maximal effect
Method in brief: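 Four patient lines of CD133+ GBM neurospheres were screened at several concentrations; hits were retested in those lines plus three slower-growing GBM lines, using 48-hour treatment and ATP-based viability.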

[5] = Primary qHTS for Huh7 cytotoxicity: counterscreen for inhibitors of MERS-S pseudotyped particle cell entry (AID 1479147; calls by dose curve); settings: outcome: dose series up to 57.1 µM unless noted
[6] = Primary qHTS for inhibitors of MERS-S pseudo-typed particle cell entry (AID 1479149; calls by dose curve; note: nearly all actives have a fitted effect of over 60% in size)
[7] = Primary qHTS for Vero E6 cytotoxicity: counterscreen for inhibitors of SARS-S pseudo-typed particle cell entry (AID 1479150; calls by dose curve; note: % is set by controls: 0 for no effect and ±100 for the full control effect); settings: outcome: dose series up to 57.1 µM unless noted
[8] = Cytotoxicity counterscreen for inhibitors of SARS-CoV-2 cell entry (AID 1645845; calls by dose curve; note: % is set by controls: 0 for no effect and ±100 for the full control effect; nearly all actives have a fitted effect of over 50% in size)
Method in brief: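 Expi293F/hACE2 cells seeded overnight; cpd pin-transferred in DMSO, 1 h preincubation, + media, 48 h 37 C 5% CO2; ATPLite 1step luminescence; normalized to cells and no cells.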

[9] = biological target: Glutathione peroxidase 1 (Homo sapiens) (UniProt P07203); experiment: Primary qHTS Assay for Inhibitors of Recombinant Selenoprotein Glutathione Peroxidase 1 (GPX1) (AID 1845191); note: % is set by controls: 0 for no effect and ±100 for the full control effect; nearly all actives have a fitted effect of over 65% in size
Chain of Glutathione peroxidase 1 (Homo sapiens) (P07203 whole entry, looked up): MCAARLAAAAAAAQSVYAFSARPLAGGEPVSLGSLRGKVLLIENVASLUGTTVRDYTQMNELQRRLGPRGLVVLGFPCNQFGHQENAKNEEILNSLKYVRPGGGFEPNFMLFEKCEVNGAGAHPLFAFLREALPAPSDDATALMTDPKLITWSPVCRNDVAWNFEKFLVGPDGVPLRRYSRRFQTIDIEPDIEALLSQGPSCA
Method in brief: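 Recombinant GPX1 (10 nM final) was preincubated with compound for 30 min at room temperature, then reacted with 1 mM GSH, 0.5 mM CHP, 0.5 mM NADPH and 100 nM glutathione reductase; NADPH fluorescence (340/450 nm) was read at 0 and 15 min.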

[10] = Primary qHTS for inhibitors of SARS-S pseudo-typed particle cell entry (AID 1479145; calls by dose curve; note: % is set by controls: 0 for no effect and ±100 for the full control effect; nearly all actives have a fitted effect of over 45% in size)
[11] = tested on: CRL-7250; experiment: qHTS assay to identify novel small-molecules to repurpose for Merkel cell carcinoma treatment (AID 1296009); settings: MCC and control cell lines, CellTiter-Glo viability, 72 h; series mostly up to 92 µM; note: nearly all actives have a fitted effect of over 60% in size
Method in brief: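 Cells exposed to NPC (8-point) and MIPE (11-point) compound dilutions for 72 hr at 37 degree celsius; viability read by CellTiter-Glo luminescence, normalized to no-cell and DMSO in-plate controls.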

[12] = biological target: ATP-dependent 6-phosphofructokinase (Trypanosoma brucei brucei) (UniProt O15648); experiment: qHTS Assay to Find Inhibitors of T. brucei phosphofructokinase: hit validation (AID 492961); note: potency is the fitted concentration of half-maximal effect
Chain of ATP-dependent 6-phosphofructokinase (Trypanosoma brucei brucei) (O15648 whole entry, looked up): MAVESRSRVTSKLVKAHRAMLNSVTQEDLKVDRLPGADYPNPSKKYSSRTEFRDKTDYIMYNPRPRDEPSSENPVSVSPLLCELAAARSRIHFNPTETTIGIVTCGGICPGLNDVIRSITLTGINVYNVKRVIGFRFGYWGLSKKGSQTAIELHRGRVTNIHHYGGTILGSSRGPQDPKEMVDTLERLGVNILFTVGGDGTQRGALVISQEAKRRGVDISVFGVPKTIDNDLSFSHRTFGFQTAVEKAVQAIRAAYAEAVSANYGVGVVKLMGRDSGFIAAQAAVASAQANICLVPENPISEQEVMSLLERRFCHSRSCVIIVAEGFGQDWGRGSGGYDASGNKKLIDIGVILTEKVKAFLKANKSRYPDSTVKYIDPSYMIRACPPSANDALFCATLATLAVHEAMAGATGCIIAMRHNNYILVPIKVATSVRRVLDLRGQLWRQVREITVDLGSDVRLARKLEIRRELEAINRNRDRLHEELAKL
Method in brief: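 PFK 1.25 nM, F6P 0.5 mM, ATP 0.1 mM, MgCl2 5 mM, 0.1 M TEA pH 8.0, Tween20 0.01%, BSA 0.1%; 45 min RT. ADP-Glo two-step detection, luminescence. qHTS titration; curve fitting with curve-class categorization.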

[13] = biological target: Ubiquitin carboxyl-terminal hydrolase 1 (Homo sapiens) (UniProt O94782); experiment: Inhibitors of USP1/UAF1: Pilot qHTS (AID 504865); note: potency is the fitted concentration of half-maximal effect; nearly all actives have a fitted effect of over 35% in size
Chain of Ubiquitin carboxyl-terminal hydrolase 1 (Homo sapiens) (O94782 whole entry, looked up): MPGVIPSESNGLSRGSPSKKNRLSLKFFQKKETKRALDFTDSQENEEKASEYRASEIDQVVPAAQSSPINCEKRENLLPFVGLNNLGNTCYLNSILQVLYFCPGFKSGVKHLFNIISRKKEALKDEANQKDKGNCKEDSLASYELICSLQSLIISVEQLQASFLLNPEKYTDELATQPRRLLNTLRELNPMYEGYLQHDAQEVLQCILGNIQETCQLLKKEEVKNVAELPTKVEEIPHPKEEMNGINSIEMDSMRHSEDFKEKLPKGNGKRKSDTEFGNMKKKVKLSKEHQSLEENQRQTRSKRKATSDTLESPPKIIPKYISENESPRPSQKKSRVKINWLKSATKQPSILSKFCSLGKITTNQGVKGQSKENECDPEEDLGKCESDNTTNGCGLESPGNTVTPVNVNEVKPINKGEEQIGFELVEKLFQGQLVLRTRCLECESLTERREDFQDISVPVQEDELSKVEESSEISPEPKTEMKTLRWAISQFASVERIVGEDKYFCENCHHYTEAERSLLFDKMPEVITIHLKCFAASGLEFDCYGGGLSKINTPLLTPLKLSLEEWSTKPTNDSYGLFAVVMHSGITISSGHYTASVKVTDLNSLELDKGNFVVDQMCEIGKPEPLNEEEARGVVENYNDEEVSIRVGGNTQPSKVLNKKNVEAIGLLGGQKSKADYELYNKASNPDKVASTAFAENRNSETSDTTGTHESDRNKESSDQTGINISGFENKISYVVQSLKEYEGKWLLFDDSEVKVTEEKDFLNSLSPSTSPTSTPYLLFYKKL
Method in brief: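 USP1/UAF1 complex (1nM) preincubated with compound 15 min at room temperature, then Ub-Rho substrate (150nM final) added. Fluorescence read kinetically at 480/540 nm, 6 reads every 60 seconds. Buffer: 50mM HEPES pH 7.8, 0.5mM EDTA, 0.1 mg/ml BSA, 1mM TCEP, 0.01% Tween-20.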

[14] = S16 Schwann cell viability assay (CellTiter-Glo assay) (AID 624031); note: potency is the fitted concentration of half-maximal effect; nearly all actives have a fitted effect of over 70% in size
Method in brief: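 Rat S16 Schwann cells without reporter constructs received compound or DMSO for 24 h at 37 °C under 5% CO2. Cellular ATP was then quantified by CellTiter-Glo luminescence, with vehicle wells defined as 0% activity and cell-free wells as reference.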

[15] = S16 Schwann cell PMP22 intronic element firefly luciferase assay (AID 624032); note: potency is the fitted concentration of half-maximal effect; nearly all actives have a fitted effect of over 30% in size
Method in brief: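 Rat S16 Schwann cells stably carrying a PMP22 intronic element-driven Fluc reporter were seeded overnight, then exposed to compounds for 24 h at 37 °C. Luminescence was normalized to PTC124 (positive control) and DMSO (0% activity).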

[16] = S16 Schwann cell PMP22 intronic element beta-lactamase assay (AID 624044; calls by dose curve; note: potency is the fitted concentration of half-maximal effect; nearly all actives have a fitted effect of over 15% in size)
Method in brief: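 Rat S16 Schwann cells with beta-Lac driven by a PMP22 intronic element, compound-treated 24 h at 37 °C. LiveBLAzer FRET B/G read: 460 nm normalized to potassium clavulanate vs DMSO; 535 nm FRET as viability; concentration-effect curves classified.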

[17] = tested on: 3D7; experiment: qHTS profiling for inhibitors of Plasmodium falciparum proliferation (AID 504749); note: potency is the fitted concentration of half-maximal effect; nearly all actives have a fitted effect of over 60% in size; settings: P. falciparum in erythrocytes, SYBR Green DNA, 72 h; series mostly up to 28.7 µM
Method in brief: (§1)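 P. falciparum-infected erythrocytes (0.3% parasitemia, 2.5% hematocrit final) were exposed to compounds for 72 h at 37 C in 5% CO2, then lysed with SYBR Green buffer overnight at room temperature; parasite DNA fluorescence was normalized to artemisinin and DMSO controls.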

[18] = tested on: 7G8; experiment: as above; settings: P. falciparum in erythrocytes, SYBR Green DNA, 72 h; series mostly up to 28.7 µM
Method in brief: as §1

[19] = tested on: AA1029; experiment: as above; settings: P. falciparum in erythrocytes, SYBR Green DNA, 72 h; series mostly up to 28.7 µM
Method in brief: as §1

[20] = tested on: CP211; experiment: as above; settings: P. falciparum in erythrocytes, SYBR Green DNA, 72 h; series mostly up to 28.7 µM
Method in brief: as §1

[21] = tested on: CP217; experiment: as above; settings: P. falciparum in erythrocytes, SYBR Green DNA, 72 h; series mostly up to 28.7 µM
Method in brief: as §1

[22] = tested on: CP238; experiment: as above; settings: P. falciparum in erythrocytes, SYBR Green DNA, 72 h; series mostly up to 28.7 µM
Method in brief: as §1

[23] = tested on: CP247; experiment: as above; settings: P. falciparum in erythrocytes, SYBR Green DNA, 72 h; series mostly up to 28.7 µM
Method in brief: as §1

[24] = tested on: CP269; experiment: as above; settings: P. falciparum in erythrocytes, SYBR Green DNA, 72 h; series mostly up to 28.7 µM
Method in brief: as §1

[25] = tested on: CP286; experiment: as above; settings: P. falciparum in erythrocytes, SYBR Green DNA, 72 h; series mostly up to 28.7 µM
Method in brief: as §1

[26] = tested on: DFO2036; experiment: as above; settings: P. falciparum in erythrocytes, SYBR Green DNA, 72 h; series mostly up to 28.7 µM
Method in brief: as §1

[27] = tested on: DIV14; experiment: as above; settings: P. falciparum in erythrocytes, SYBR Green DNA, 72 h; series mostly up to 28.7 µM
Method in brief: as §1

[28] = tested on: DIV17; experiment: as above; settings: P. falciparum in erythrocytes, SYBR Green DNA, 72 h; series mostly up to 28.7 µM
Method in brief: as §1

[29] = tested on: Dd2; experiment: as above; settings: P. falciparum in erythrocytes, SYBR Green DNA, 72 h; series mostly up to 28.7 µM
Method in brief: as §1

[30] = tested on: ECU; experiment: as above; settings: P. falciparum in erythrocytes, SYBR Green DNA, 72 h; series mostly up to 28.7 µM
Method in brief: as §1

[31] = tested on: FAB9; experiment: as above; settings: P. falciparum in erythrocytes, SYBR Green DNA, 72 h; series mostly up to 28.7 µM
Method in brief: as §1

[32] = tested on: GB4; experiment: as above; settings: P. falciparum in erythrocytes, SYBR Green DNA, 72 h; series mostly up to 28.7 µM
Method in brief: as §1

[33] = tested on: HB3; experiment: as above; settings: P. falciparum in erythrocytes, SYBR Green DNA, 72 h; series mostly up to 28.7 µM
Method in brief: as §1

[34] = tested on: ICS; experiment: as above; settings: P. falciparum in erythrocytes, SYBR Green DNA, 72 h; series mostly up to 28.7 µM
Method in brief: as §1

[35] = tested on: N140; experiment: as above; settings: P. falciparum in erythrocytes, SYBR Green DNA, 72 h; series mostly up to 28.7 µM
Method in brief: as §1

[36] = tested on: P93_24; experiment: as above; settings: P. falciparum in erythrocytes, SYBR Green DNA, 72 h; series mostly up to 28.7 µM
Method in brief: as §1

[37] = tested on: PAD; experiment: as above; settings: P. falciparum in erythrocytes, SYBR Green DNA, 72 h; series mostly up to 28.7 µM
Method in brief: as §1

[38] = tested on: TAB109; experiment: as above; settings: P. falciparum in erythrocytes, SYBR Green DNA, 72 h; series mostly up to 28.7 µM
Method in brief: as §1

[39] = tested on: TAB165; experiment: as above; settings: P. falciparum in erythrocytes, SYBR Green DNA, 72 h; series mostly up to 28.7 µM
Method in brief: as §1

[40] = tested on: W2; experiment: as above; settings: P. falciparum in erythrocytes, SYBR Green DNA, 72 h; series mostly up to 28.7 µM
Method in brief: as §1

C1CN(P2(N3CC3)=NP(N3CC3)(N3CC3)=NP(N3CC3)(N3CC3)=N2)CCO1 (stereo unspecified)
inactive: Potency [1] | Potency [2] | max response [3] 42.2% | Potency [4]

Cc1nnc2n1-c1sc(Br)cc1C(c1ccccc1Cl)=NC2
inactive: Potency [1] | outcome [5] | Potency [6] | outcome [7] | Potency [8] | Potency [9] | max response [3] -25.2%

O=P1(N(CCCl)CCCl)NC(OO)CCO1 (stereo unspecified)
inactive: Potency [1] | Potency [2] | max response [3] 2.7% | Potency [4]

CC(C)C[C@H]1C(=O)N2CCC[C@H]2[C@]2(O)O[C@](NC(=O)[C@@H]3C[C@@H]4c5cccc6[nH]cc(c56)C[C@H]4N(C)C3)(C(C)C)C(=O)N12
inactive: Potency [10] | outcome [5] | Potency [6] | outcome [7] | Potency [8] | Potency [9] | max response [3] -14.2%

CC(O)C(C)n1ncn(-c2ccc(N3CCN(c4ccc(OCC5COC(Cn6cncn6)(c6ccc(Cl)cc6Cl)O5)cc4)CC3)cc2)c1=O (stereo unspecified)
inactive: Potency [11]

Oc1cc[c]([Hg][Cl])cc1
active: Potency [12] 2.82 µM | Potency [13] 50.1 µM | Potency [1] 8.09 µM and 9.07 µM | Potency [14] 1.14 µM | Potency [15] 0.907 µM | Potency [16] 2.24 µM | Potency [2] 5.8 µM and 6.51 µM | Potency [17] 8.91 µM | Potency [18] 3.16 µM | Potency [19] 11.2 µM | Potency [20] 10.7 µM | Potency [21] 8.91 µM | Potency [22] 10 µM | Potency [23] 5.01 µM | Potency [24] 8.49 µM | Potency [25] 10 µM | Potency [26] 8.91 µM | Potency [27] 7.57 µM | Potency [28] 6.75 µM | Potency [29] 11.2 µM | Potency [30] 10 µM | Potency [31] 10 µM | Potency [32] 6.75 µM | Potency [33] 11.2 µM | Potency [34] 7.94 µM | Potency [35] 6.31 µM | Potency [36] 11.2 µM | Potency [37] 11.2 µM | Potency [38] 7.08 µM | Potency [39] 10 µM | Potency [40] 5.36 µM | Potency [3] 6.51 µM | Potency [4] 3.16 µM and 5.62 µM
